Consider 39 compounds from the supplement of paper PMC9492666.

Structures can show the parent of a compound that is named as a salt.
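Note: breast cancer cell viability read out with the CCK-8 kit after co-treatment of each compound with the ferroptosis inducer RSL3.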

For the test, the system named is MDA-MB-231. Briefly: relative cell viability, compound + RSL3, vs DMSO (fraction of DMSO control); higher = less growth inhibition. The settings on record: 72 h.
Take `NC(=O)c1cnccn1` [Pyrazinamide] + COC(=O)c1ccc([C@H]2c3[nH]c4ccccc4c3C[C@H](C(=O)OC)N2C(=O)CCl)cc1 [RSL3]: the relative cell viability came out at 0.558.

As to `C[C@@H](Nc1nc(N[C@H](C)C(F)(F)F)nc(-c2cccc(Cl)n2)n1)C(F)(F)F` [Vorasidenib] + COC(=O)c1ccc([C@H]2c3[nH]c4ccccc4c3C[C@H](C(=O)OC)N2C(=O)CCl)cc1 [RSL3], the relative cell viability turned out to be 0.595. Then `O=C(OC(C(F)(F)F)C(F)(F)F)N1CCC(C(O)(c2ccc3c(c2)OCO3)c2ccc3c(c2)OCO3)CC1` + COC(=O)c1ccc([C@H]2c3[nH]c4ccccc4c3C[C@H](C(=O)OC)N2C(=O)CCl)cc1 [RSL3], with 0.551. On to `O=C(Nc1ccncc1)c1cc([N+](=O)[O-])ccc1Cl` + COC(=O)c1ccc([C@H]2c3[nH]c4ccccc4c3C[C@H](C(=O)OC)N2C(=O)CCl)cc1 [RSL3], for which the relative cell viability came out at 0.438.

For the compound `O=C(O)CC[C@H](O)C(=O)O` [L-2-Hydroxyglutaric acid disodium] + COC(=O)c1ccc([C@H]2c3[nH]c4ccccc4c3C[C@H](C(=O)OC)N2C(=O)CCl)cc1 [RSL3], the relative cell viability worked out at 0.76. With `CCC1C(O)C2C3CCC(C(C)CCO)C3(C)CCC2C2(C)CCC(O)CC12` (centres undefined) + COC(=O)c1ccc([C@H]2c3[nH]c4ccccc4c3C[C@H](C(=O)OC)N2C(=O)CCl)cc1 [RSL3] the figure was 0.364; with `CC(C)=CCC(O)C1=CC(=O)c2c(O)ccc(O)c2C1=O` (single isomer, unassigned; (+)) [(+)-Shikonin] + COC(=O)c1ccc([C@H]2c3[nH]c4ccccc4c3C[C@H](C(=O)OC)N2C(=O)CCl)cc1 [RSL3], 0.132. With `CS(=O)(=O)c1ccc(-c2nnc(/C=C/c3nnc(-c4ccc(C#N)cc4)o3)n2-c2ccccc2Cl)nc1` + COC(=O)c1ccc([C@H]2c3[nH]c4ccccc4c3C[C@H](C(=O)OC)N2C(=O)CCl)cc1 [RSL3], the relative cell viability stood at 0.502. Regarding `CC(=O)N1CCN(c2ccc(OCC3COC(Cn4ccnc4)(c4ccc(Cl)cc4Cl)O3)cc2)CC1` (centres undefined) [Ketoconazole] + COC(=O)c1ccc([C@H]2c3[nH]c4ccccc4c3C[C@H](C(=O)OC)N2C(=O)CCl)cc1 [RSL3], the relative cell viability amounted to 0.488. Take `O=C(O)Cc1cccc(OCCCN(Cc2cccc(C(F)(F)F)c2Cl)CC(c2ccccc2)c2ccccc2)c1` + COC(=O)c1ccc([C@H]2c3[nH]c4ccccc4c3C[C@H](C(=O)OC)N2C(=O)CCl)cc1 [RSL3]: the relative cell viability was determined as 0.686. With `CC(C)(Oc1ccc(CCNC(=O)c2ccc(Cl)cc2)cc1)C(=O)O` [Bezafibrate] + COC(=O)c1ccc([C@H]2c3[nH]c4ccccc4c3C[C@H](C(=O)OC)N2C(=O)CCl)cc1 [RSL3] the figure was 0.518. For the compound `CCCC[S+]([O-])c1sc2nc(-c3cccs3)cc(-c3ccccc3)c2c1N` (centres undefined) + COC(=O)c1ccc([C@H]2c3[nH]c4ccccc4c3C[C@H](C(=O)OC)N2C(=O)CCl)cc1 [RSL3], the relative cell viability is 0.513. `COc1ccc(C2(CNC(=O)c3ccc(NC(=O)c4ccco4)cc3)CCOCC2)cc1` + COC(=O)c1ccc([C@H]2c3[nH]c4ccccc4c3C[C@H](C(=O)OC)N2C(=O)CCl)cc1 [RSL3]: the relative cell viability came out at 0.49. With `Cc1cc(N2C[C@@H](C)N[C@@H](C)C2)ncc1-c1ccc(-c2nc3c(ccn3C)c(=O)[nH]2)cc1` + COC(=O)c1ccc([C@H]2c3[nH]c4ccccc4c3C[C@H](C(=O)OC)N2C(=O)CCl)cc1 [RSL3] the figure was 0.682; with `Cc1c(C)c2c(c(C)c1O)CCC(C)(COc1ccc(CC3SC(=O)NC3=O)cc1)O2` (centres undefined) [Troglitazone] + COC(=O)c1ccc([C@H]2c3[nH]c4ccccc4c3C[C@H](C(=O)OC)N2C(=O)CCl)cc1 [RSL3], 0.686.

Regarding `CC(C)(Oc1ccc(C(=O)c2ccc(Cl)cc2)cc1)C(=O)O` [Fenofibric acid] + COC(=O)c1ccc([C@H]2c3[nH]c4ccccc4c3C[C@H](C(=O)OC)N2C(=O)CCl)cc1 [RSL3], the relative cell viability is 0.535. As to `CN(C)C(=N)NC(=N)N` [Metformin hydrochloride] + COC(=O)c1ccc([C@H]2c3[nH]c4ccccc4c3C[C@H](C(=O)OC)N2C(=O)CCl)cc1 [RSL3], the relative cell viability was 0.605. Then `CC(C)OC(=O)CCC/C=C\C[C@@H]1[C@@H](CC[C@@H](O)CCc2ccccc2)[C@H](O)C[C@@H]1O` [Latanoprost] + COC(=O)c1ccc([C@H]2c3[nH]c4ccccc4c3C[C@H](C(=O)OC)N2C(=O)CCl)cc1 [RSL3], with 0.597; and `CC1=C(C)C(=O)C(C(CCCCCC(=O)O)c2ccccc2)=C(C)C1=O` (centres undefined) [Seratrodast] + COC(=O)c1ccc([C@H]2c3[nH]c4ccccc4c3C[C@H](C(=O)OC)N2C(=O)CCl)cc1 [RSL3], with 0.578; and `O=C(O)c1c[nH]c2cc(Cl)c(-c3ccc(C4(O)CCC4)cc3)cc12` + COC(=O)c1ccc([C@H]2c3[nH]c4ccccc4c3C[C@H](C(=O)OC)N2C(=O)CCl)cc1 [RSL3], with 0.572. As for `Cc1ccc(Oc2nc3cc(-c4ccc(-c5ccccc5)cc4)c(Cl)cc3[nH]2)cc1C(=O)O` + COC(=O)c1ccc([C@H]2c3[nH]c4ccccc4c3C[C@H](C(=O)OC)N2C(=O)CCl)cc1 [RSL3], the relative cell viability is 0.6. Then `CC(O)(CC(=O)O)CC(=O)O` [Meglutol] + COC(=O)c1ccc([C@H]2c3[nH]c4ccccc4c3C[C@H](C(=O)OC)N2C(=O)CCl)cc1 [RSL3], with 0.613.

Turning to `CCCCCCCCCCCC1=C(O)C(=O)C=C(O)C1=O` [Embelin] + COC(=O)c1ccc([C@H]2c3[nH]c4ccccc4c3C[C@H](C(=O)OC)N2C(=O)CCl)cc1 [RSL3], the relative cell viability was 0.471. Then `CCN(CC)CCN(Cc1ccc(-c2ccc(C(F)(F)F)cc2)cc1)C(=O)Cn1c(SCc2ccc(F)cc2)nc(=O)c2c1CCC2` [Darapladib] + COC(=O)c1ccc([C@H]2c3[nH]c4ccccc4c3C[C@H](C(=O)OC)N2C(=O)CCl)cc1 [RSL3], with 0.232. For the compound `C=C1C[C@]2(O)O[C@@]3(CC2=C(C)C)[C@@H](C)CC[C@@H]13` [Isocurcumenol] + COC(=O)c1ccc([C@H]2c3[nH]c4ccccc4c3C[C@H](C(=O)OC)N2C(=O)CCl)cc1 [RSL3], the relative cell viability amounted to 0.568. Then `CC(=O)c1c(C)cc2cccc(O)c2c1O` [Nepodin] + COC(=O)c1ccc([C@H]2c3[nH]c4ccccc4c3C[C@H](C(=O)OC)N2C(=O)CCl)cc1 [RSL3], with 0.56. `O=S(=O)(Nc1ccc(C(O)(C(F)(F)F)C(F)(F)F)cc1)c1cccs1` + COC(=O)c1ccc([C@H]2c3[nH]c4ccccc4c3C[C@H](C(=O)OC)N2C(=O)CCl)cc1 [RSL3]: the relative cell viability came to 0.63.

As to `CNC(=O)c1cccc(NC(=O)N2CCC(Oc3ccccc3Cl)CC2)c1` + COC(=O)c1ccc([C@H]2c3[nH]c4ccccc4c3C[C@H](C(=O)OC)N2C(=O)CCl)cc1 [RSL3], the relative cell viability turned out to be 0.683. Then `CN1CC(O)C2=C/C(=N/NC(N)=O)C(=O)C=C21` (centres undefined) [Carbazochrome] + COC(=O)c1ccc([C@H]2c3[nH]c4ccccc4c3C[C@H](C(=O)OC)N2C(=O)CCl)cc1 [RSL3], with 0.551. With `O=C(/C=C/c1ccc(/C=C/C(=O)Nc2ccc(C3=NCCN3)cc2)cc1)Nc1ccc(C2=NCCN2)cc1` + COC(=O)c1ccc([C@H]2c3[nH]c4ccccc4c3C[C@H](C(=O)OC)N2C(=O)CCl)cc1 [RSL3] the figure was 0.378; with `O=C(NNc1ccccc1)c1ccncc1` [PluriSln 1] + COC(=O)c1ccc([C@H]2c3[nH]c4ccccc4c3C[C@H](C(=O)OC)N2C(=O)CCl)cc1 [RSL3], 0.656.

On to `CCC(=O)Nc1cccc(Oc2nc(Nc3ccc(N4CCN(C)CC4)cc3OC)ncc2Cl)c1` + COC(=O)c1ccc([C@H]2c3[nH]c4ccccc4c3C[C@H](C(=O)OC)N2C(=O)CCl)cc1 [RSL3], for which the relative cell viability was 0.3. Consider `O=C(NCCS(=O)(=O)c1ccc(C(F)(F)F)cn1)c1ccc(Cl)cc1` + COC(=O)c1ccc([C@H]2c3[nH]c4ccccc4c3C[C@H](C(=O)OC)N2C(=O)CCl)cc1 [RSL3], for which the relative cell viability was determined as 0.525.

Regarding `COc1cc([C@@H]2Oc3c(O)cc([C@H]4Oc5cc(O)cc(O)c5C(=O)[C@@H]4O)cc3[C@H]2CO)ccc1O` [Silychristin] + COC(=O)c1ccc([C@H]2c3[nH]c4ccccc4c3C[C@H](C(=O)OC)N2C(=O)CCl)cc1 [RSL3], the relative cell viability came to 0.66. Then `Cc1ccc(/C=C2\SC(=S)N(CCCCCC(=O)Nc3ccc(C(=O)O)c(O)c3)C2=O)cc1` + COC(=O)c1ccc([C@H]2c3[nH]c4ccccc4c3C[C@H](C(=O)OC)N2C(=O)CCl)cc1 [RSL3], with 0.577; and `Cc1cccc(Nc2cc(Cl)nc(SCC(=O)O)n2)c1C` [Pirinixic Acid] + COC(=O)c1ccc([C@H]2c3[nH]c4ccccc4c3C[C@H](C(=O)OC)N2C(=O)CCl)cc1 [RSL3], with 0.495; and `CC[C@@H]1/C=C(\C)C[C@H](C)C[C@H](OC)[C@H]2O[C@@](O)(C(=O)C(=O)N3CCCC[C@H]3C(=O)O[C@H](/C(C)=C/[C@@H]3CC[C@@H](O)[C@H](OC)C3)[C@H](C)[C@@H](O)CC1=O)[C@H](C)C[C@@H]2OC` [Ascomycin] + COC(=O)c1ccc([C@H]2c3[nH]c4ccccc4c3C[C@H](C(=O)OC)N2C(=O)CCl)cc1 [RSL3], with 0.236. With `CC1CC(OC(=O)C(O)c2ccccc2)CC(C)(C)C1` (centres undefined) [Cyclandelate] + COC(=O)c1ccc([C@H]2c3[nH]c4ccccc4c3C[C@H](C(=O)OC)N2C(=O)CCl)cc1 [RSL3] the figure was 0.638. Then `CC[C@H](C)C(=O)O[C@H]1C[C@@H](C)C=C2C=C[C@H](C)[C@H](CC[C@@H]3C[C@@H](O)CC(=O)O3)[C@H]21` [Lovastatin] + COC(=O)c1ccc([C@H]2c3[nH]c4ccccc4c3C[C@H](C(=O)OC)N2C(=O)CCl)cc1 [RSL3], with 0.491.
